Laboratory results as given in the supplement of paper PMC12645437, “Orthogonal IMiD-Degron Pairs Induce Selective Protein Degradation in Cells” (ACS Chemical Biology, 2025).
The full ranking holds about 8,300 sequences; the median of “log2 fold change of degron read counts, EGFP-low vs EGFP+ sorted cells (limma voom), compound-induced degradation” is about -1.1, and the highest 2% start at about 3.2. The full list was thinned out, with the highest values kept by preference.

T1: CRBN, Q96SW2
T1 chain: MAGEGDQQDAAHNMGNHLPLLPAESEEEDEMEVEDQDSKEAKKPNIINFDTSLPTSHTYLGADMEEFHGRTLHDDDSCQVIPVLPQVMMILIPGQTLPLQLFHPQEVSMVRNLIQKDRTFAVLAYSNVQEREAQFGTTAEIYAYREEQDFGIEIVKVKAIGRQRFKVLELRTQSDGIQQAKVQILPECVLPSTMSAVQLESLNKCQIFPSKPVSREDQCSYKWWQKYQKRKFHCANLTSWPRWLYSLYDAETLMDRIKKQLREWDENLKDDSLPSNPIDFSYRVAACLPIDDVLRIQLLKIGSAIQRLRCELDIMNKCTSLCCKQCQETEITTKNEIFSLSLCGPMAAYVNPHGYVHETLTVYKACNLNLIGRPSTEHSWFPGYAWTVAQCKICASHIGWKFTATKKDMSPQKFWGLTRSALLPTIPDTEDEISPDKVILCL


Target: T1, CRBN, Q96SW2
Test: log2 fold change of degron read counts, EGFP-low vs EGFP+ sorted cells (limma voom), compound-induced degradation; higher = more compound-induced degradation of the degron-EGFP fusion; degrons are variants of IKZF1/3 zinc finger 2; compound dose not given here
Conditions: Jurkat, 18 h
[1] = compound: compound 19 (5-tert-butyl-thalidomide)
[2] = compound: compound 22 (5-morpholino-thalidomide)
[3] = compound: compound 33 (diphenyl IMiD analogue)
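Also: pooled lentiviral library of zinc finger degron-EGFP fusions in mCherry-positive Jurkat cells, FACS-sorted after compound exposure, with degron abundance counted by next-generation sequencing.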

Sequence	log2 fold change of degron read counts [1]	log2 fold change of degron read counts [2]	log2 fold change of degron read counts [3]	log2 fold change of degron read counts (compound: thalidomide)
LLCEICGFNCTQKGNLLRHIKL [46L_47L_49E_50I_52G_53F_54N_55C_67L_, Q9UKT9]	-1.18	-1.96	-1.11	-0.267
FYCEICGRPFTQKGNLLRHIKL [46F_47Y_49E_50I_52G_53R_54P_55F_67L_, Q9UKT9]	3.04	1.62	1.39	0.0233
FACNQCGHHFTQKGNLLRHIKL [46F_47A_49N_50Q_52G_53H_54H_55F_67L_, Q9UKT9]	-2.3	-2.72	-2.62	-2.01
FDCNQCGASFTQKGNLLRHIKL [46F_47D_49N_50Q_52G_53A_54S_55F_67L_, Q9UKT9]	-2.01	-2.73	-2.35	-2.1
FYCPICGHYFTQKGNLLRHIKL [46F_47Y_49P_50I_52G_53H_54Y_55F_67L_, Q9UKT9]	-0.992	-1.44	-0.727	-1.13
FWCPICGAFFTQKGNLLRHIKL [46F_47W_49P_50I_52G_53A_54F_55F_67L_, Q9UKT9]	2.39	3	1.83	0.77
LKCNQCGFQCTQKGNLLRHIKL [46L_47K_49N_50Q_52G_53F_54Q_55C_67L_, Q9UKT9]	-2.34	-2.76	-2.86	-2.48
FKCDQCGAEFTQKGNLLRHIKL [46F_47K_49D_50Q_52G_53A_54E_55F_67L_, Q9UKT9]	-2.81	-1.6	-3.49	-3
FFCEVCGATFTQKGNLLRHIKL [46F_47F_49E_50V_52G_53A_54T_55F_67L_, Q9UKT9]	2.72	3.74	1.9	1.47
FVCEVCGATFTQKGNLLRHIKL [46F_47V_49E_50V_52G_53A_54T_55F_67L_, Q9UKT9]	-0.246	1.36	1.98	2.24
FLCEVCGATFTQKGNLLRHIKL [46F_47L_49E_50V_52G_53A_54T_55F_67L_, Q9UKT9]	-1.71	-1.32	0.752	1.34
FLCPICGRGFTQKGNLLRHIKL [46F_47L_49P_50I_52G_53R_54G_55F_67L_, Q9UKT9]	-1.58	-1.94	-0.785	-0.724
FACPICGAHFTQKGNLLRHIKL [46F_47A_49P_50I_52G_53A_54H_55F_67L_, Q9UKT9]	3.08	1	0.948	0.563
FVCPICGAHFTQKGNLLRHIKL [46F_47V_49P_50I_52G_53A_54H_55F_67L_, Q9UKT9]	-0.217	2.12	1.37	2.41
FFCPICGAHFTQKGNLLRHIKL [46F_47F_49P_50I_52G_53A_54H_55F_67L_, Q9UKT9]	2.66	2.83	1.81	0.615
FCCPICGAHFTQKGNLLRHIKL [46F_47C_49P_50I_52G_53A_54H_55F_67L_, Q9UKT9]	1.94	0.949	1.85	1.24
FYCPICGAHFTQKGNLLRHIKL [46F_47Y_49P_50I_52G_53A_54H_55F_67L_, Q9UKT9]	3.12	3.56	2.1	0.702
FSCPICGAHFTQKGNLLRHIKL [46F_47S_49P_50I_52G_53A_54H_55F_67L_, Q9UKT9]	2.35	1.14	1.5	1.13
FGCPICGAHFTQKGNLLRHIKL [46F_47G_49P_50I_52G_53A_54H_55F_67L_, Q9UKT9]	2.89	1.31	1.51	0.333

Sequence	log2 fold change of degron read counts [1]	log2 fold change of degron read counts [2]	log2 fold change of degron read counts [3]	log2 fold change of degron read counts (compound: thalidomide)
FWCPICGAHFTQKGNLLRHIKL [46F_47W_49P_50I_52G_53A_54H_55F_67L_, Q9UKT9]	2.66	3.51	1.81	0.881
FQCPICGAHFTQKGNLLRHIKL [46F_47Q_49P_50I_52G_53A_54H_55F_67L_, Q9UKT9]	0.0422	1.5	1.32	3.32
FECEQCGADFTQKGNLLRHIKL [46F_47E_49E_50Q_52G_53A_54D_55F_67L_, Q9UKT9]	-3.85	-4.35	-2.06	-2.36
FWCPVCGALFTQKGNLLRHIKL [46F_47W_49P_50V_52G_53A_54L_55F_67L_, Q9UKT9]	1.3	2.3	1.77	0.113
FYCEICGREFTQKGNLLRHIKL [46F_47Y_49E_50I_52G_53R_54E_55F_67L_, Q9UKT9]	-0.515	-1.07	-0.325	-1.93
FGCPICGHWFTQKGNLLRHIKL [46F_47G_49P_50I_52G_53H_54W_55F_67L_, Q9UKT9]	-1.35	-2.19	-1.6	-1.77
FECEVCGANFTQKGNLLRHIKL [46F_47E_49E_50V_52G_53A_54N_55F_67L_, Q9UKT9]	-0.492	-1.03	2.04	2.31
FMCEVCGANFTQKGNLLRHIKL [46F_47M_49E_50V_52G_53A_54N_55F_67L_, Q9UKT9]	-0.728	0.197	2.72	1.11
FTCEVCGANFTQKGNLLRHIKL [46F_47T_49E_50V_52G_53A_54N_55F_67L_, Q9UKT9]	-0.297	1.72	1.21	2.03
FVCEVCGANFTQKGNLLRHIKL [46F_47V_49E_50V_52G_53A_54N_55F_67L_, Q9UKT9]	-0.0108	2.6	2.09	2.74
FICEVCGANFTQKGNLLRHIKL [46F_47I_49E_50V_52G_53A_54N_55F_67L_, Q9UKT9]	-0.804	2.54	2.03	2.44
FLCEVCGANFTQKGNLLRHIKL [46F_47L_49E_50V_52G_53A_54N_55F_67L_, Q9UKT9]	-0.0798	-0.418	0.939	1.25
FWCEVCGANFTQKGNLLRHIKL [46F_47W_49E_50V_52G_53A_54N_55F_67L_, Q9UKT9]	3.33	3.86	2.16	1.61
FQCEVCGANFTQKGNLLRHIKL [46F_47Q_49E_50V_52G_53A_54N_55F_67L_, Q9UKT9]	0.104	1.29	1.34	3.56
FNCEVCGANFTQKGNLLRHIKL [46F_47N_49E_50V_52G_53A_54N_55F_67L_, Q9UKT9]	2.09	0.096	-0.251	-0.321
FFCEVCGANFTQKGNLLRHIKL [46F_47F_49E_50V_52G_53A_54N_55F_67L_, Q9UKT9]	2.83	3.44	1.84	1.47
FYCEVCGANFTQKGNLLRHIKL [46F_47Y_49E_50V_52G_53A_54N_55F_67L_, Q9UKT9]	3.26	3.88	2.56	1.5
FHCEVCGANFTQKGNLLRHIKL [46F_47H_49E_50V_52G_53A_54N_55F_67L_, Q9UKT9]	0.846	0.806	-0.028	-0.545
